Laboratory results reported in PubChem BioAssay (Tox21).
Records with an inconclusive call do not appear. Calls of active or inactive are those of the source. Calls come from the whole dose curve; as a rule, active = well fitted activation curve with a large enough effect in the signal ratio in the repeat runs (not every such curve was filed as active); inconclusive = weak or mixed curves; inactive = flat fitted curve, though single readings scatter; the % refers to the signal ratio.

Assay: p53 small molecule agonists, cell-based qHTS assay (AID 1963582)
Conditions: HCT-116 p53RE-bla reporter, beta-lactamase FRET ratio, 16 h; series mostly up to 66 µM; activation: at the top concentration
Description: National Center for Advancing Translational Sciences [NCATS]
Division of Preclinical Innovation [DPI]
U.S. Environmental Protection Agency [EPA]
National Institutes of Environmental Health Sciences [NIEHS]
National Toxicology Program [NTP]
U.S. Food and Drug Administration [FDA]
p53, a tumor suppressor protein, is activated following cellular insult, including DNA damage and other cellular stresses. The activation of p53 regulates cell fate by inducing DNA repair, cell cycle arrest, apoptosis, or cellular senescence. The activation of p53, therefore, is a good indicator of DNA damage and other cellular stresses. […] The activation of the reporter gene under culture conditions can be detected by fluorescence intensity. This cell line was used to screen the Tox21 10K compound library in a 1536-well plate format and to identify agonists that activate the p53 signaling pathway.
Tox21 Assay Protocol Summary:
The p53RE-bla cells were dispensed at 4,000 cells/5 ul/well in 1536-well black wall/clear bottom plates using a Multidrop dispenser. After the assay plates were incubated at a 37 C/5% CO2 incubator for 5 hours, 23 nL of compounds dissolved in DMSO, positive controls or DMSO only was transferred to the assay plate by a pin tool. The plates were incubated at 37 C for 16 hours. After 1 uL of LiveBLAzerTM B/G FRET substrate was added using a Flying Reagent Dispenser, the plates were incubated at room temperature for 2 hours, and fluorescence intensity was measured by an Envision plate reader.
% is set by controls: 0 for no effect and ±100 for the full control effect; potency is the fitted concentration of half-maximal effect.

| SMILES | activation | Potency |
| --- | --- | --- |
| NC(=O)N[C@@H](CCC(=O)O)C(=O)O | 1.99% [at 30.3 µM] (inactive) |  |
| CC(C)(CC(=O)O)C(=O)O | 1.9% (inactive) |  |
| O=[N+]([O-])c1ccc(Oc2ccc([N+](=O)[O-])cc2)cc1 | -2.39% (inactive) |  |
| CC(C)(c1cc(Br)c(OCC(Br)CBr)c(Br)c1)c1cc(Br)c(OCC(Br)CBr)c(Br)c1 (stereo not given) | 2.75% [at 30.3 µM] (inactive) |  |
| Cc1ccc(C(=O)O)cc1 | 0.379% (inactive) |  |
| CCCCCCCCCCCCCC | -1.1% (inactive) |  |
| CCCCOC(=O)[C@H](C)O | 0.454% (inactive) |  |
| CCCCCCCOC(C)=O | 0.774% (inactive) |  |
| CC(=O)CCC(C)C |  | inactive |
| CCC(=O)OC(C)c1ccccc1 (stereo not given) | 4.38% (inactive) |  |
| C/C=C/c1ccc(OC)c(OC)c1 | -5.89% (inactive) |  |
| CN(C)C(=O)Oc1ccc[n+](C)c1 | 2.2% [at 30.3 µM] (inactive) |  |
| C=C(C)C(=O)NCCC[N+](C)(C)C | 0.684% (inactive) |  |
| CC(C)C(=O)c1c(C(C)C)nn2ccccc12 | -0.555% [at 30.3 µM] (inactive) |  |
| CCCCC(CC)COCCO (stereo not given) | 0.71% (inactive) |  |
| CCCOCCO |  | inactive |
| CC(C)NCC(O)COc1cccc2ccccc12 (stereo not given) |  | inactive |
| CCCCNc1ccccc1 | 2.67% (inactive) |  |
| O=C1CC(c2ccc(Cl)cc2)CC(=O)N1 | -1.13% [at 30.3 µM] (inactive) |  |
| Cc1cccc(N)n1 | 6.87% (inactive) |  |

| SMILES | activation | Potency |
| --- | --- | --- |
| CC(=O)O[C@H]1C[C@@H]2CC[C@@]1(C)C2(C)C | 0.302% (inactive) |  |
| Cc1ccc(S(N)(=O)=O)cc1 |  | inactive |
| N#[N+]c1ccc2c(S(=O)(=O)[O-])cccc2c1O | -5.24% (inactive) |  |
| CC(C)(O)C#CC(C)(C)O | -2.76% (inactive) |  |
| CC(=O)SC[C@@H](C)C(=O)N1CCC[C@H]1C(=O)N[C@@H](Cc1ccccc1)C(=O)O | -0.287% [at 30.3 µM] (inactive) |  |
| C1=C\CC/C=C\CC/C=C\CC/1 | -0.918% (inactive) |  |
| NC/C=C/C(=O)O | 1.92% [at 30.3 µM] (inactive) |  |
| CC(C)N=C=NC(C)C | 0.02% (inactive) |  |
| O=C(O)/C=C/c1ccc(Cn2ccnc2)cc1 | 0.411% [at 30.3 µM] (inactive) |  |
| C1CSCCS1 | -0.0785% (inactive) |  |
| CC(C)[C@H]1CC[C@@H](C)CC1=O | 0.0068% (inactive) |  |
| CC1=CCC(C(C)(C)O)CC1 (stereo not given) |  | inactive |
| CC1OC1C1CCC2(C)OC2C1 (stereo not given) | 2.88% (inactive) |  |
| O=C(O)[C@@H]1[C@H]2C[C@H]3c4[nH]c5ccccc5c4CCN3C[C@@H]2CC[C@@H]1O | -0.768% [at 30.3 µM] (inactive) |  |
| [Cl][In]([Cl])[Cl] | -2.15% (inactive) |  |
| CN(C)c1ccc2nc3ccc(=[N+](C)C)cc-3sc2c1 |  | 28.9 µM (active) |
| CCc1c(C(=O)O)c(=O)cnn1-c1ccc(Cl)cc1 | 0.412% (inactive) |  |
| CCCCC1CCC(O)CC1 (stereo not given) | 0.227% (inactive) |  |
| Cc1ccc(/C(=C\CN2CCCC2)c2ccccn2)cc1 |  | inactive |
| COC(=O)c1cc(Cl)c(NC(C)=O)cc1OC | 0.15% [at 30.3 µM] (inactive) |  |
